In one experiment the test system is HeLa. Briefly: Primary qHTS to identify gynecologic anti-cancer compounds using libraries of approved drugs and bioactive compounds (AID 1345084). Further: nearly all actives have a fitted effect of over 55% in size. Further: potency means the concentration at half of the fitted maximal effect. The note with it: Gynecologic cancer cell panel viability, ATPlite luminescence, 48 h; series mostly up to 57.5 µM. The procedure, abridged: (§1)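 Cells, 1,000 per well, plated 16 h, then exposed 48 h at 37 C to compounds. Viability by ATPlite luminescence after 15 min at room temperature.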
(In general: In qHTS, concentration-response curves come from the screen itself.)

The next experiment relates to Hek293T. Described as above. Particulars: Gynecologic cancer cell panel viability, ATPlite luminescence, 48 h, control line for the selectivity index; series mostly up to 57.5 µM. Summed up: as §1
For orientation: Cellular ATP, detected with luciferase, serves as a proxy for viable cell number.

Another experiment concerns JEG-3. Described as above. The note with it: Gynecologic cancer cell panel viability, ATPlite luminescence, 48 h; series mostly up to 57.5 µM. The procedure, abridged: as §1
A further experiment concerns OV90. The description is as above. The note with it: Gynecologic cancer cell panel viability, ATPlite luminescence, 48 h; series mostly up to 57.5 µM. Summed up: as §1
The subject of the next experiment is PA-1. The experiment is described as above. Particulars: Gynecologic cancer cell panel viability, ATPlite luminescence, 48 h; series mostly up to 57.5 µM. The procedure, abridged: as §1
The next experiment relates to SKOV3. The description is as above. Particulars: Gynecologic cancer cell panel viability, ATPlite luminescence, 48 h; series mostly up to 57.5 µM. Summed up:
as §1

The subject of another experiment is Tov-21-G. The description is as above. Particulars: Gynecologic cancer cell panel viability, ATPlite luminescence, 48 h; series mostly up to 57.5 µM. Summed up:
as §1

A further experiment relates to Tov112D. The experiment is described as above. Particulars: Gynecologic cancer cell panel viability, ATPlite luminescence, 48 h; series mostly up to 57.5 µM. The procedure, abridged:
as §1

Experiment [1] can be described thus: Drug repurposing screens with cells derived from glioblastoma tumor samples (AID 1345199). Further: nearly all actives have a fitted effect of over 40% in size. The note with it: GBM patient neurospheres viability, ATP luminescence, 48 h; Potency: tumour line A unless noted; series mostly up to 45.9 µM. Summed up: (§2)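 Primary testing used CD133+ neurospheres from four GBM patients, seven concentrations, 48 h exposure and ATP-based viability; confirmation added three slower-growing patient lines.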

A further experiment has as its system astro. Described as above. The note with it: viability, ATP luminescence, 48 h; series mostly up to 45.9 µM. Summed up:
as §2

Several values for one entry are separate records, joined by “and”; a condition that tells them apart may be missing. Equal values may be shown once. Records with an inconclusive call do not appear. Where a structure was tested more than once in an assay, its records may differ in their call. Activity calls are given as the source filed them. The call rests on the fitted dose curve; in most records, active means well fitted curve in the direction sought with a large enough effect; inconclusive means small, poorly fitted or top-dose-only effect, or another doubt; inactive means no such curve, though single readings can be large; an effect the other way counts as inactive or inconclusive.

Consider `O=[N+]([O-])/N=C1\NCCN1Cc1ccc(Cl)nc1`, for which the Potency result in the experiment with HeLa, in the experiment on Hek293T, in the experiment with JEG-3, in the experiment on OV90, in the experiment on PA-1 and with SKOV3 was “inactive” in each case. Further, the Potency entry in the experiment with Tov-21-G and in the experiment on Tov112D was “inactive” each time.

As for `CC[N+]1(CCOC(=O)C(O)(c2ccccc2)c2ccccc2)CCCCC1`, the Potency entry in the experiment with HeLa, with Hek293T, in the experiment on JEG-3, in the experiment on OV90, in the experiment with PA-1 and in the experiment with SKOV3 was “inactive” each time. Further, the Potency entry (in the experiment with Tov-21-G; in the experiment on Tov112D; in experiment [1]) was “inactive” in each case.

As to `Cc1ccccc1-n1c(Cn2cnc3c(N)ncnc32)nc2cccc(C)c2c1=O`, the Potency entry in the experiment on HeLa, in the experiment with Hek293T, with JEG-3, with OV90, in the experiment with PA-1 and in the experiment with SKOV3 was “inactive” throughout. In addition, the Potency entry with Tov-21-G and in the experiment on Tov112D was “inactive” throughout.

On to `CC(O)CN1CCN(CC(=O)[O-])CCN(CC(=O)[O-])CCN(CC(=O)[O-])CC1.[Gd+3]` (configuration not stated), for which the Potency entry with HeLa, in the experiment on Hek293T, in the experiment on JEG-3, with OV90, in the experiment with PA-1 and in the experiment on SKOV3 was “inactive” each time. For the same compound, the Potency entry (in the experiment with Tov-21-G; in the experiment with Tov112D; in experiment [1]) was “inactive” in each case.

Turning to `O=C1C(I)=CC(=C(c2cc(I)c(O)c(I)c2)c2ccccc2C(=O)O)C=C1I`, the Potency result in the experiment with HeLa, with Hek293T, in the experiment with JEG-3, in the experiment on OV90, in the experiment with PA-1 and with SKOV3 was “inactive” throughout. For the same compound, the Potency result (with Tov-21-G; with Tov112D; in experiment [1]) was “inactive” throughout.

As to `O=C1C=CC[C@@H]2[C@H]3CCCN4CCC[C@@H](CN12)[C@@H]34`, the Potency result in the experiment on HeLa, in the experiment on Hek293T, with JEG-3, in the experiment on OV90, in the experiment on PA-1 and in the experiment on SKOV3 was “inactive” throughout. Also, the Potency entry in the experiment with Tov-21-G and with Tov112D was “inactive” throughout.

With `CCNC(=O)CC1N=C(c2ccc(Cl)cc2)c2cc(OC)ccc2-n2c(C)nnc21` (configuration not stated), the Potency entry with HeLa, in the experiment with Hek293T, in the experiment with JEG-3, in the experiment on OV90, with PA-1 and in the experiment on Tov-21-G was “inactive” each time. Further, the Potency entry in the experiment with Tov112D is “inactive”. The Potency result in the experiment on SKOV3 is “inactive and 15.8 µM (active)”.

As for `CCN(CC)C(=O)c1ccc(C2=CC3(CCNCC3)Oc3cccc(O)c32)cc1`, the Potency entry in the experiment with HeLa, in the experiment with Hek293T, with JEG-3, in the experiment with OV90, in the experiment with PA-1 and with SKOV3 was “inactive” each time. Further, the Potency result in the experiment on Tov-21-G and in the experiment with Tov112D was “inactive” throughout.

Take `Cc1ccccc1-n1c(Cn2ncc3c(N)ncnc32)nc2cccc(C)c2c1=O`: the Potency entry in the experiment with HeLa, with Hek293T, in the experiment on JEG-3, in the experiment on OV90, in the experiment with PA-1 and in the experiment on SKOV3 was “inactive” in each case. Moreover, the Potency entry in the experiment on Tov-21-G and in the experiment on Tov112D was “inactive” in each case.

In the case of `CC(=O)N(C)c1cccc(-c2ccnc3c(C(=O)c4cccs4)cnn23)c1`, the Potency result with HeLa, in the experiment with Hek293T, in the experiment with JEG-3, in the experiment on OV90, with PA-1 and in the experiment on SKOV3 was “inactive” each time. Also, the Potency result with Tov-21-G and in the experiment with Tov112D was “inactive” each time.

In the case of `CN[C@@H](C)[C@H](O)c1ccccc1`, the Potency entry with HeLa, with Hek293T, with JEG-3, in the experiment on OV90, in the experiment on PA-1 and with SKOV3 was “inactive” each time. Also, the Potency result (with Tov-21-G; with Tov112D; in experiment [1]; in the experiment on astro) was “inactive” throughout.

Turning to `O=C(Nc1ccccc1-c1ccc(Cl)cc1)c1cccnc1Cl`, the Potency result with HeLa, in the experiment on Hek293T, in the experiment on JEG-3, with PA-1, with SKOV3 and in the experiment on Tov-21-G was “inactive” in each case. In the experiment on Tov112D, the Potency entry is “inactive”.

In the case of `CC(C)(C)C(O)C(Oc1ccc(Cl)cc1)n1cncn1` (configuration not stated), the Potency result in the experiment with HeLa, with Hek293T, with JEG-3, in the experiment on PA-1, in the experiment on SKOV3 and in the experiment with Tov-21-G was “inactive” in each case. In the experiment with Tov112D, the Potency entry was “inactive”.

Turning to `Nc1ccc([N+](=O)[O-])cc1`, the Potency entry in the experiment with HeLa, in the experiment on Hek293T, with JEG-3, in the experiment on OV90, with PA-1 and in the experiment with Tov-21-G was “inactive” throughout. Moreover, the Potency result in the experiment on Tov112D and in the experiment with astro was “inactive” in each case.

As to `ClC1=C(Cl)[C@]2(Cl)[C@@H]3[C@@H]4C[C@@H]([C@H]5O[C@@H]45)[C@@H]3[C@@]1(Cl)C2(Cl)Cl`, the Potency entry in the experiment with HeLa, in the experiment with Hek293T, in the experiment on JEG-3, with PA-1, in the experiment with Tov-21-G and in the experiment with Tov112D was “inactive” in each case.

For the compound `CCOP(=O)(NC(C)C)Oc1ccc(SC)c(C)c1` (configuration not stated), the Potency result with HeLa, in the experiment on Hek293T, with JEG-3, with PA-1, in the experiment with Tov-21-G and in the experiment on Tov112D was “inactive” throughout. Besides, the Potency result in experiment [1] is “inactive”.

In the case of `C=CC(=O)NCNC(=O)C=C`, the Potency result with HeLa, with Hek293T, in the experiment on JEG-3, with OV90, in the experiment on PA-1 and with SKOV3 was “inactive” in each case. For the same compound, the Potency entry (in the experiment on Tov-21-G; with Tov112D; in experiment [1]; in the experiment on astro) was “inactive” in each case.

For `CC(C)N(CCNC(=O)CN1CCCC1=O)C(C)C`, the Potency entry in the experiment on HeLa, in the experiment on Hek293T, in the experiment on JEG-3, in the experiment with OV90, in the experiment on PA-1 and in the experiment with Tov-21-G was “inactive” each time. Also, the Potency entry in the experiment with Tov112D was “inactive”.

Consider `O=S(=O)(O)C(F)(F)C(F)(F)C(F)(F)C(F)(F)F`, for which the Potency result in the experiment on HeLa, in the experiment with Hek293T, in the experiment on JEG-3, in the experiment with OV90, in the experiment with PA-1 and in the experiment on SKOV3 was “inactive” throughout. In addition, the Potency result (in the experiment on Tov-21-G; in the experiment with Tov112D; in experiment [1]; in the experiment on astro) was “inactive” throughout.

For the compound `Cc1[nH]nc2ccc(-c3cncc(OC[C@@H](N)Cc4c[nH]c5ccccc45)c3)cc12`, the Potency is 891 nM (active) in the experiment on HeLa; 631 nM (active) in the experiment on Hek293T; 2820 nM (active) in the experiment on JEG-3; 5620 nM (active) with OV90; 794 nM (active) with PA-1; 708 nM (active) with Tov-21-G. Also, in the experiment on Tov112D, the Potency was 1000 nM (active).

Turning to `O=[N+]([O-])c1c(Cl)c(Cl)cc(Cl)c1Cl`, the Potency result in the experiment on HeLa, in the experiment on Hek293T, in the experiment with JEG-3, with OV90, in the experiment with PA-1 and in the experiment with Tov-21-G was “inactive” in each case. Moreover, the Potency result (in the experiment on Tov112D; in experiment [1]) was “inactive” throughout.

In the case of `CC(N[C@H]1C[C@H]1c1ccccc1)c1ccc2c(c1)OCCO2` (some centres not stated), the Potency entry in the experiment on HeLa, in the experiment with Hek293T, with JEG-3, in the experiment with OV90, with PA-1 and with Tov-21-G was “inactive” throughout. Besides, the Potency result with Tov112D was “inactive”.

As to `COC(=O)c1cncn1C(C)c1ccccc1` (configuration not stated), the Potency result in the experiment with HeLa, with Hek293T, in the experiment on JEG-3, in the experiment on OV90, with PA-1 and in the experiment with SKOV3 was “inactive” throughout. For the same compound, the Potency entry (with Tov-21-G; in the experiment with Tov112D; in experiment [1]; in the experiment with astro) was “inactive” each time.

For the origin of these results see PubChem BioAssay (NCATS).
